Consider 39 molecules from PubChem BioAssay (NCATS).

Inconclusive results are not listed. Where a call stands in place of a potency, no number is given. Active and inactive are the calls of the source. Calls follow the shape of the full dose curve.

The target in the experiment is Nucleoprotein (Lymphocytic choriomeningitis virus (strain Armstrong)) (UniProt P09992). As to the kind of experiment: qHTS for Inhibitors of the Functional Ribonucleoprotein Complex (vRNP) of Lymphocytic Choriomeningitis Arenaviruses (LCMV): LCMV Primary Screen - GLuc reporter signal (AID 1347086). Also: nearly all actives have a fitted effect of over 70% in size. To be noted: LCMV minigenome vRNP cell assay, Gaussia luciferase reporter; series mostly up to 57.5 µM. Background: In qHTS, concentration-response curves come from the screen itself.
Chain of Nucleoprotein (Lymphocytic choriomeningitis virus (strain Armstrong)) (P09992 whole entry, looked up): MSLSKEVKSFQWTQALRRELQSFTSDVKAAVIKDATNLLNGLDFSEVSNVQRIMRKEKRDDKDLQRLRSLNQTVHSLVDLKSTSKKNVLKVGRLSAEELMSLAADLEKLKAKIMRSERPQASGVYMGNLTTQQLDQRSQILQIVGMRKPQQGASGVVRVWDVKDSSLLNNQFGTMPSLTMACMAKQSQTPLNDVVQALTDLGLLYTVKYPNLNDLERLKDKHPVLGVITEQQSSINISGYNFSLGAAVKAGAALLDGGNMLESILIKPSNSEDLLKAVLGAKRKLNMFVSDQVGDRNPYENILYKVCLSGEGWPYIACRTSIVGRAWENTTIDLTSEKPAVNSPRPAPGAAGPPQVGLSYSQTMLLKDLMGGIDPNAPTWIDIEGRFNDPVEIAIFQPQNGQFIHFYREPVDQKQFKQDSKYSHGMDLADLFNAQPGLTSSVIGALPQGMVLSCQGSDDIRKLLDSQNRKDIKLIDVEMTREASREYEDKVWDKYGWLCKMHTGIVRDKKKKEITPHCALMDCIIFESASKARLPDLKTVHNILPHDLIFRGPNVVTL
`CN1CCN(C2=Nc3ccccc3Sc3ccc(Cl)cc32)CC1`: the Potency entry is “inactive”.
Next, `CC1CCCCN1CCCOC(=O)c1ccc(OC2CCCCC2)cc1` (centres undefined): “inactive”; `CN1CCCN(C(c2ccccc2)c2ccc(Cl)cc2)CC1` (centres undefined): “inactive”.
Then `c1ccc2c(c1)CCc1ccccc1N2`, with “inactive”; and `CN1CCC(=C2c3ccccc3CC(=O)c3sccc32)CC1`, with “inactive”; and `O=c1[nH]c2ccccc2c(=O)n1CCCl`, with “inactive”.
For the molecule `CN(C(=O)c1c(O)c2ccccc2n(C)c1=O)c1ccccc1`, the Potency entry was “inactive”.
Then `Cc1ncc(COP(=O)(O)O)c(C=O)c1O`, with “inactive”; and `CCCCC[C@H](O)C=C[C@H]1[C@H](O)CC(=O)[C@H]1CC=CCCCC(=O)O`, with “inactive”.
Next, `O=C(NCCCN1CCOCC1)c1ccc(Cl)cc1`: “inactive”; `O=C(CCNNC(=O)c1ccncc1)NCc1ccccc1`: “inactive”.
Turning to `Cc1ccc(=O)n(-c2ccccc2)c1`, the Potency entry was “inactive”.
With `COc1ccc2c(c1)c(CC(=O)OCC(=O)O)c(C)n2C(=O)c1ccc(Cl)cc1`, the Potency entry was “inactive”.
Then `CCN(CC)CC(=O)Nc1c(C)cccc1C`, with “inactive”.
Then `Nc1c2c(nc3ccccc13)CCCC2O` (centres undefined), with “inactive”.
Consider `CCCCCCCCCCCCCCCCCCOCC(O)CO` (centres undefined), for which the Potency result was “inactive”.
Next, `CN(C)CCN(Cc1ccc(Cl)cc1)c1ccccn1`: “inactive”.
Next, `CC(C)(C)CC(=O)OCC(=O)[C@@]1(O)CC[C@H]2[C@@H]3CCC4=CC(=O)C=C[C@]4(C)[C@H]3[C@@H](O)C[C@@]21C`: “inactive”; `OC[C@]1(O)OC[C@@H](O)[C@H](O)[C@@H]1O`: “inactive”; `NS(=O)(=O)c1cc(C(=O)O)c(NCc2ccco2)cc1Cl`: “inactive”.
Then `CC1(C)O[C@@H]2C[C@H]3[C@@H]4C[C@H](F)C5=CC(=O)C=C[C@]5(C)[C@H]4[C@@H](O)C[C@]3(C)[C@]2(C(=O)CO)O1`, with “inactive”.
On to `O=C1Nc2cc(Cl)ccc2Oc2ccccc21`, for which the Potency result was “inactive”.
Next, `O=C(c1ccc(F)cc1)C1CCN(CCn2c(=O)[nH]c3ccccc3c2=O)CC1`: “inactive”; `C=C[C@@]1(C)CC(=O)[C@]2(O)[C@@]3(C)[C@@H](O)CCC(C)(C)[C@@H]3[C@H](O)[C@H](OC(C)=O)[C@@]2(C)O1`: “inactive”.
Regarding `CC(C)[C@@H]1CC[C@@H](C)CC1=O`, the Potency result was “inactive”.
Then `Cc1[nH]c(C)c(Cl)c(=O)c1Cl`, with “inactive”.
Next, `Cc1cc(C(C)(C)C)cc(C)c1CC1=NCCN1`: “inactive”.
Next, `N[C@H]1CN(c2c(F)cc3c(=O)c(C(=O)O)cn(C4C[C@@H]4F)c3c2Cl)CC12CC2` (some centres undefined): “inactive”; `CCC(=O)O[C@]1(C(=O)COC)[C@@H](C)C[C@H]2[C@@H]3CCC4=CC(=O)C=C[C@]4(C)C3(F)[C@@H](O)C[C@@]21C` (some centres undefined): “inactive”; `CCCCCCCC/C=C\CCCCCCCCN`: “inactive”.
`Clc1ccccc1-c1nc(-c2ccncc2)no1`: the Potency result was “inactive”.
Next, `Cc1cc(C(C)(C)C)c(O)c(C)c1CC1=NCCN1`: “inactive”; `Cc1c(C)n(Cc2ccccc2)c2ccc(C(=O)OCCN(C)C)cc12`: “inactive”.
Then `C/C=C(/C(=C/C)c1ccc(OC(C)=O)cc1)c1ccc(OC(C)=O)cc1`, with “inactive”.
As for `O=C(CCCN1CC=C(n2c(=O)[nH]c3ccccc32)CC1)c1ccc(F)cc1`, the Potency result is “inactive”.
For the molecule `CC[N+](CC)(CC)CCOc1ccc(/C=C/c2ccccc2)cc1`, the Potency entry is “inactive”.
Next, `CN1CCC(=C2c3ccccc3Sc3ccccc32)CC1`: “inactive”; `C(=C\c1ccccc1)/CN1CCN(C(c2ccccc2)c2ccccc2)CC1`: “inactive”; `O=C1CC2(CCCC2)CC(=O)N1CCCCN1CCN(c2ncccn2)CC1`: “inactive”.
